Structures are written as SMILES. Calls of active or inactive are those of the source. Unless noted, the rule behind the calls is not given here.

A short description of assay [1]: HepG2 liver cancer cell viability effects, profiling panel, resazurin fluorescence, 24 h, PK04 Diversity Set (AID 1172). Note: test concentration not given here. Conditions: higher = more signal. For orientation: The colour change of resazurin is a common sign of viable cells or microbes.
Assay [2] in a line: basal S. cerevisiae growth modulation, no modifier, primary screen, OD600, strain BY4716, 24 h, basal condition (AID 1173). To be noted: OD600, 24 h, higher = more signal, called active from +8 up or from −8 down.
Assay [3] can be described thus: MM1S myeloma cell viability, profiling panel, resazurin fluorescence, basal, 24 h, PK04 Diversity Set (AID 1174).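 Note: MM1S multiple myeloma cell line; test concentration not given here.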 To be noted: higher = more signal, called active from +8 up or from −8 down.
Assay [4] addresses Dihydroorotate dehydrogenase (quinone), mitochondrial (Plasmodium falciparum (isolate 3D7)) (UniProt Q08210). The assay is described as follows: PfDHODH enzyme inhibitors, primary screen, biochemical, C-terminal His tag, absorbance 600 nm (AID 1175).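 Note: recombinant parasite enzyme with a five histidine tag at its C terminus; test concentration not given here.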 Conditions: DCIP absorbance 600 nm, higher = more signal, called active from +8 up or from −8 down.
Assay [5] is described as follows: P. aeruginosa biofilm formation inhibitors, primary screen, strain PAO1, LB-PBS medium, absorbance 600 nm (AID 1176). Note: test concentration not given here. To be noted: P. aeruginosa PAO1 growth/biofilm, A600, 12 h; higher = more signal.
A short description of assay [6]: S. cerevisiae RM11-1a growth modifiers, primary screen, strain RM11-1a, OD600, basal, 24 h (AID 1177).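 Note: cultures grown under basal conditions with no added stressor; test concentration not given here.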 Conditions: OD600, 24 h, higher = more signal, called active from +8 up or from −8 down.
Assay [7] is described as follows: E. coli acrAB mutant growth effects, primary screen, E. coli filamentation inducers, strain DRC39, OD650, 24 h (AID 1178).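 Note: growth measured as culture turbidity by optical density at 650 nm; test concentration not given here.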 Conditions: higher = more signal, called active from +8 up or from −8 down.
The nature of assay [8]: E. coli acrAB mutant growth effects, primary screen, E. coli filamentation inducers, strain DRC39, OD650, 48 h (AID 1179).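 Note: screen aims at cell division blockers that make cells filament.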 To be noted: E. coli DRC39 delta-acrAB growth, higher = more signal, called active from +8 up or from −8 down.
Assay [9] can be described thus: RPMI8226 myeloma cell viability, profiling panel, resazurin fluorescence, basal, 24 h, PK04 Diversity Set (AID 1180).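 Note: RPMI8826 multiple myeloma cell line at 5000 cells per well; test concentration not given here.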 Conditions: higher = more signal.
In assay [10] the target is E3 ubiquitin-protein ligase XIAP (Homo sapiens) (UniProt P98170). Kind of assay: XIAP binders, primary screen, biophysical, small-molecule microarray, fluorescence 635 nm (AID 1181).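 Note: score merges 667 nm emission and signal to noise over triplicate slides.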 To be noted: small-molecule microarray binding, higher = more signal.
Sequence of E3 ubiquitin-protein ligase XIAP (Homo sapiens) (P98170 whole entry, looked up): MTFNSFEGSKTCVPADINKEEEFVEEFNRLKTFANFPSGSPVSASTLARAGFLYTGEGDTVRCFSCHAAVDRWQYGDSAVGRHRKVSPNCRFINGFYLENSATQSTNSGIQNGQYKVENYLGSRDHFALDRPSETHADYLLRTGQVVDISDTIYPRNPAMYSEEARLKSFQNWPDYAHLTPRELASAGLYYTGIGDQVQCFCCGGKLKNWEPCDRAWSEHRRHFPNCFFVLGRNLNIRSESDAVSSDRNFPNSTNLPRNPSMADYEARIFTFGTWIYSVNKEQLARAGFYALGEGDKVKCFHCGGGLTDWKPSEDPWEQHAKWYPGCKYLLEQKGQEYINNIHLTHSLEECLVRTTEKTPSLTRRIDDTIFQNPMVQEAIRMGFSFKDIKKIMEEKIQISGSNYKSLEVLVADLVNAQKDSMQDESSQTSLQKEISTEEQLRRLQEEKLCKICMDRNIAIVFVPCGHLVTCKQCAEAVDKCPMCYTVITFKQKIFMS

Sequence of Dihydroorotate dehydrogenase (quinone), mitochondrial (Plasmodium falciparum (isolate 3D7)) (Q08210 whole entry, looked up): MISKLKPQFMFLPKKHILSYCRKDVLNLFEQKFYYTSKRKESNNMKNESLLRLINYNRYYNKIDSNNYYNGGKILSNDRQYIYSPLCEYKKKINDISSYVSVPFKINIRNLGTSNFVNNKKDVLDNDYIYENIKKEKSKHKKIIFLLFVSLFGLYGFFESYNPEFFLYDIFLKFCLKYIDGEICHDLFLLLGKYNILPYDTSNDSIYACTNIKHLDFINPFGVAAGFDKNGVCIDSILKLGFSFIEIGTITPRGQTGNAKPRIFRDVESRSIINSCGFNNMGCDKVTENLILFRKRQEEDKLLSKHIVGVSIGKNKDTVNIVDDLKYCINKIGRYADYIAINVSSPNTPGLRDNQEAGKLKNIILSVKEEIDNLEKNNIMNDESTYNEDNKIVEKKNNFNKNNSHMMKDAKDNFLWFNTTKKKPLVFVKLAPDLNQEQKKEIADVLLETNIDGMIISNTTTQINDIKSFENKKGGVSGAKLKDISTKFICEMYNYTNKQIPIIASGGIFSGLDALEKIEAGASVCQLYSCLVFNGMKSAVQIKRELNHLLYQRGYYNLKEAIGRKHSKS

With `CCOC(=O)CCN1C(=O)[C@H]2[C@H]3[C@H](O)[C@H](O)CC(=NOCc4ccccc4)[C@H]3CC[C@H]2C1=O`, the z-score in assay [1] is -0.436; in assay [2], 0.556 (inactive); in assay [3], -1.34 (inactive); in assay [5] it was 0.365 (inactive); in assay [6], 0.632 (inactive); in assay [7], 0.955 (inactive). In addition, the z-score in [8] is 1.08 (inactive); in assay [9], -0.775. The composite z-score in [4] was 0.461 (inactive); in [10], 0.012.
As for `CC(CCN1CCCCc2nc(C)c(C)cc21)=NO[C@H](C)c1cn([C@H](CO)Cc2ccccc2)nn1`, the z-score in assay [1] was -0.605; in assay [2], -0.241 (inactive); in [3], 0.0783 (inactive); in assay [5], -0.503 (inactive); in assay [6] it was -0.134 (inactive); in assay [7], -0.894 (inactive). Moreover, the z-score was -0.488 (inactive) in assay [8] and 0.594 in [9]. For the same molecule, the composite z-score in assay [4] is 0.301 (inactive); in assay [10], 0.0595.
In the case of `COC(=O)[C@@H]1CC[C@@H](C)[C@H](c2ccc(Br)cc2)N1`, the z-score in [1] was 0.0869; in [2] it was -0.176 (inactive); in assay [3], -0.0484 (inactive); in [5] it was 0.766 (inactive); in assay [6], -0.0446 (inactive); in assay [7], -0.234 (inactive). Moreover, the results for the z-score in assay [8] and in [9] were -0.0612 (inactive) and 0.429, respectively. The composite z-score was -0.275 (inactive) in [4] and 0.0548 in [10].
Regarding `C#CCCCON=C1C[C@@H](O)[C@@H](O)[C@@H]2[C@@H]3C(=O)N(c4ccc(F)cc4F)C(=O)[C@@H]3CC[C@H]12`, the z-score in [1] is 0.63; in assay [2], -0.98 (inactive); in [3], 0.475 (inactive); in assay [5], 0.577 (inactive); in [6], -1.67 (inactive); in assay [7] it was 0.335 (inactive). Also, the z-score in [8] is 0.537 (inactive); in assay [9], 0.817. For the same molecule, the composite z-score in assay [4] was -0.31 (inactive); in [10], 0.199.
For the molecule `C=CC[C@@H]1C=C[C@H](ON=C2[C@H]3CCn4c(=O)n(-c5ccccc5)c(=O)n4[C@H]3[C@H](O)[C@@H]3O[C@H]23)[C@@H](CO)O1`, the z-score was -0.684 in [1]; 0.695 (inactive) in [2]; -0.646 (inactive) in assay [3]; 0.675 (inactive) in [5]; 0.779 (inactive) in assay [6]; 0.207 (inactive) in [7]. The z-score in [8] is -0.104 (inactive); in assay [9], -0.331. The composite z-score in assay [4] was 0.329 (inactive); in assay [10], -0.0663.
Consider `CCC=CCCC(OC(=O)c1ccc(Br)cc1)C1=CCCCC1=O` (stereo not given), for which the z-score in assay [1] is -0.0791; in assay [2] it was -2.43 (inactive); in assay [3] it was -1.06 (inactive); in [5], 0.119 (inactive); in assay [6] it was -0.791 (inactive); in assay [7] it was 0.181 (inactive). Moreover, the z-score in [8] was 0.0322 (inactive); in [9] it was -0.88. Also, the composite z-score in assay [4] is -1.38 (inactive); in [10], -0.291.
For the molecule `COc1ccc(C#C[C@@H]2C=C[C@H](OC(C)=O)[C@@H](COC(C)=O)O2)cc1`, the z-score is 0.0002 in assay [1]; -1.59 (inactive) in assay [2]; -2.77 (inactive) in assay [3]; 0.0372 (inactive) in assay [5]; -0.939 (inactive) in assay [6]; 0.746 (inactive) in [7]. In addition, the values for the z-score in assay [8] and in assay [9] were 0.348 (inactive) and -1.49, respectively. The values for the composite z-score in assay [4] and in [10] were -0.531 (inactive) and -0.0801, respectively.
With `COc1ccc(COC(=O)NN=C2C[C@@H](O)[C@@H](O)[C@@H]3[C@@H]4C(=O)N(Cc5ccccc5)C(=O)[C@@H]4CC[C@H]23)cc1`, the z-score is 1.35 in assay [1]; 0.3 (inactive) in [2]; 1.28 (inactive) in assay [3]; 0.07 (inactive) in [5]; -0.629 (inactive) in [6]; 0.426 (inactive) in assay [7]. Further, the values for the z-score in assay [8] and in assay [9] were -0.463 (inactive) and 0.635, respectively. Further, the composite z-score in assay [4] was -0.307 (inactive); in assay [10], 0.152.
With `CCOC(=O)[C@H](Cc1ccccc1)NC(=O)CCC1CC(OC(=O)NCCc2ccc(F)cc2)CC2(CCCC(COC(=O)NCCc3ccccc3OC)O2)O1` (stereo not given in full), the z-score in assay [1] is -0.0425; in assay [2], 0.456 (inactive); in assay [3], -0.288 (inactive); in assay [5], 0.626 (inactive); in assay [6], 0.476 (inactive); in assay [7] it was -0.0222 (inactive). Moreover, the z-score in assay [8] was -1.19 (inactive); in [9], 0.0228. Further, the values for the composite z-score in assay [4] and in assay [10] were -0.732 (inactive) and -0.0796, respectively.
Turning to `CCOC(=O)[C@H](CC(C)C)NC(=O)CCC1CC(OC(=O)NCc2cccc3ccccc23)CC2(CCCC(COC(=O)NCCOC)O2)O1` (stereo not given in full), the z-score is -0.0621 in assay [1]; -2.14 (inactive) in [2]; 1.35 (inactive) in assay [3]; 0.226 (inactive) in assay [5]; -1.73 (inactive) in assay [6]; 0.521 (inactive) in [7]. Besides, the z-score is -0.0291 (inactive) in [8] and 0.986 in [9]. Besides, the composite z-score in assay [4] was -0.531 (inactive); in [10], 0.0589.
With `CCOC(=O)NN=C1C[C@@H](O)[C@@H](O)[C@@H]2[C@@H]3C(=O)N(c4ccc(F)cc4F)C(=O)[C@@H]3CC[C@@H]12`, the z-score is 1.06 in [1]; 0.559 (inactive) in assay [2]; 0.514 (inactive) in [3]; 0.118 (inactive) in [5]; 0.916 (inactive) in assay [6]; 0.239 (inactive) in [7]. The z-score in [8] is -0.559 (inactive); in [9], 0.562. The composite z-score in assay [4] was -0.0225 (inactive); in [10], -0.0663.
With `CC(C)=CCCC(C)=CCON=C1C[C@@H](O)[C@@H](O)[C@@H]2[C@@H]3C(=O)N(c4cccc(Oc5ccccc5)c4)C(=O)[C@@H]3CC[C@@H]12`, the z-score was 0.171 in assay [1]; -1.86 (inactive) in assay [2]; 0.815 (inactive) in [3]; 0.0001 (inactive) in [5]; -0.556 (inactive) in assay [6]; 0.615 (inactive) in [7]. Besides, the z-score in assay [8] was -0.923 (inactive); in assay [9] it was -0.198. The composite z-score is -2.48 (inactive) in [4] and 0.0368 in assay [10].

Source of the values: PubChem BioAssay.
